Screening data: PubChem BioAssay, several laboratories
AHR activator = human AHR activation; P35869; AHR-responsive luciferase reporter cells, luminescence; activation, % at 5 µM; hit rate 2.5% among 320,000; AID 2796; in the data active = activation above about 47%;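 also: 0% = vehicle wells and 100% = reference agonist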
Target sequence (P35869 whole entry, looked up): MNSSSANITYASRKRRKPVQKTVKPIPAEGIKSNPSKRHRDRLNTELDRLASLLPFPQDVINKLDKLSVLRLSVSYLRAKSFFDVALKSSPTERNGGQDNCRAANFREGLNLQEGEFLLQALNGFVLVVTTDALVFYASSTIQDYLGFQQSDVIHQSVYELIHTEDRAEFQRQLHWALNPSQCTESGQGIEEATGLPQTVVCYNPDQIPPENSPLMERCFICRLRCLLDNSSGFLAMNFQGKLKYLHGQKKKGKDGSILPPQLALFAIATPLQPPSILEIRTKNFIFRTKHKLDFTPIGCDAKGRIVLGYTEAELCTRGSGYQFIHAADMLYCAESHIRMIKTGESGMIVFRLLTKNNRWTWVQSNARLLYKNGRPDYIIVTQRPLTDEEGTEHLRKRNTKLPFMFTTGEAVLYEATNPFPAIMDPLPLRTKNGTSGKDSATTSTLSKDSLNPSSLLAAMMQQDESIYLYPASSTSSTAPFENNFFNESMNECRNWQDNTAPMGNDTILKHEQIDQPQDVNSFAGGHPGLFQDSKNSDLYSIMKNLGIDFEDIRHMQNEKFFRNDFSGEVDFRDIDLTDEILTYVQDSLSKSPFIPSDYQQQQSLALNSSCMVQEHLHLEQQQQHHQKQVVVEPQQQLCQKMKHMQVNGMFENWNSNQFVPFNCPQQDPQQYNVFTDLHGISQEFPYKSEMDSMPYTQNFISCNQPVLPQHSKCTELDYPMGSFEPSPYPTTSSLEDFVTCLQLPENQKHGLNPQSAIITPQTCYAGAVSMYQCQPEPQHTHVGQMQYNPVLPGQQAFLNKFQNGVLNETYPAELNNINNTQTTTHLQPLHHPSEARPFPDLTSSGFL
GAA850 FXN act = frataxin GAA850 promoter activation | activation, % at 6 µM | HEK293 lucGAA850 FXN promoter luciferase reporter, 24 h; percent of 10 µM SAHA response | AID 540364 | hit rate 0.56% among 360,000;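 active = activation above the average of all compounds screened plus 3 SD, cutoff fixed separately per campaign, cut at about 7.5% in these data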;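 also: 0% = DMSO wells and 100% = 10 µM SAHA wells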
esBAF inh = inhibitors of esBAF chromatin remodeling in mouse ES cells; Bmi1-luciferase knock-in reporter, 24 h; 100% = twice the neutral-well signal; reporter increase, % at 12.5 µM; hit rate 2% among 350,000; in the data active = activation above about 40%; inconclusive = no clear call, values can overlap the other calls;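 also: 0% = median of the plate's neutral control wells and 100% = double that signal; a rise in the Bmi1 reporter signal indicates esBAF inhibition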
Wnt bcat act = Wnt/beta-catenin pathway activation. Wnt/beta-catenin reporter cell assay, activator, plate reader. activation, % at 9.35 µM. hit rate 1.2% among 300,000. AID 743398; in the data active = activation above about 30%, passing the limit was not always enough; inconclusive = no clear call, values can overlap the other calls;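 also: 0% = neutral control wells and 100% = positive control wells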
MITF TRPM1 HTS = increases MITF-driven TRPM1 promoter luciferase signal; SK-MEL-5 TRPM1-promoter luciferase, 24 h; % of positive control, neutral wells = 0; hit rate 0.75% among 300,000; activation, % at 12.5 µM; AID 588334;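 active = mean activation of at least 80% with every replicate also reaching 80%; inconclusive = mean reaches 80% but some replicate falls short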;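 also: 0% = neutral control wells and 100% = parthenolide positive control wells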
Active calls of the source: *; ? = inconclusive; . = no result shown. Shown are actives, neighbours in structure and some others; about 4.2% of the full set was active somewhere.

SMILES	AHR activator	GAA850 FXN act	esBAF inh	Wnt bcat act	MITF TRPM1 HTS
CC1(C)NC(=O)N(CC(=O)OCc2cc(=O)n3cc(Br)ccc3n2)C1=O	2	0	.	-1	4
CCN1CCN(c2ccc(NC(=O)c3ccco3)cc2)CC1	7	4	.	16	86*
C[C@@H]1CN([C@@H](C)CO)C(=O)c2cc(NC(=O)Cn3cnnn3)ccc2O[C@@H]1CN(C)C(=O)Nc1ccc2c(c1)OCO2	.	.	-4	.	.
COC(=O)c1cnn(-c2cc(Oc3ccccc3)ncn2)c1N	4	4	22	.	59
C/C(=N\NC(=O)c1ccccc1)c1ccccc1Br	-2	3	.	?	42
Cc1ccc(-n2c(=S)[nH]c3c(oc4ccccc43)c2=O)cc1	20	3	19	.	5
Cc1ccc(NC(=O)Nc2ccc3c(c2)OCO3)c(OC(F)F)c1	.	4	49*	38*	106*
Cc1ccc2nc(-c3cccc(Br)c3)c(CC3CCCCC3)n2c1	.	.	46*	24	.
Cc1cnc(C(=O)Nc2nnc(C)s2)cn1	0	-2	.	2	9
C[C@H]1CN([C@@H](C)CO)C(=O)c2cc(C#Cc3ccccc3)cnc2O[C@@H]1CN(C)C(=O)CN(C)C	.	.	-2	.	.
CCc1ccc2nc(N3CCN(C(=O)C(C)(C)C)CC3)sc2c1	-5	4	?	17	65
NC(=O)c1ccccc1OCC(=O)Nc1ccc2c(c1)OCCO2	.	1	?	22	96*
COc1ccc(C#Cc2ccc3c(c2)[C@@H]2[C@@H](CCN2S(=O)(=O)c2ccccc2C)[C@@H](CO)N3)cc1	.	.	1	.	.
Nc1c(-c2cccs2)cnc2c(-c3ccc(F)cc3)cnn12	-4	6	2	54*	71
O=C(c1ccc(CS(=O)(=O)c2c(Cl)cccc2Cl)o1)N1CCN(c2ccccn2)CC1	94*	1	3	-2	-4
Cc1csc2ncc(C(=O)NCCc3ccccc3)c(=O)n12	41	1	30	2	24
O=C(C[C@H]1C=C[C@@H](NC(=O)C2CCOCC2)[C@@H](CO)O1)NCC1CC1	.	.	-1	.	.
C=CCn1c(=N)n(CC(=O)c2ccc(Br)s2)c2ccccc21	80*	-1	-6	-42	4
Cc1cccc(/C(N)=N/OC(=O)Cc2cccs2)c1	1	4	48*	.	95*
O=C(Nc1ccc(F)cc1)c1ccc2c(=O)n3c(nc2c1)CCCCC3	-1	5	57*	17	68
O=C(c1cccc(C(=O)N2CCN(Cc3ccccc3)CC2)c1)N1CCN(Cc2ccccc2)CC1	-4	-2	-6	.	-11
Cc1ccccc1OCCCn1c(=O)sc2ccccc21	-2	3	54*	.	72
COc1ccc(-c2[nH]c(-c3cccc(OC)c3)nc2SCC(=O)NCc2ccco2)cc1	77*	-2	12	-2	-10
COC(=O)c1cc(/C=C/c2ccccc2)[nH]n1	6	2	61*	6	67
Clc1ccc(Cn2cnc3ccccc32)cc1	1	2	-8	0	1
SMILES	AHR activator	GAA850 FXN act	esBAF inh	Wnt bcat act	MITF TRPM1 HTS
CNC(=O)C[C@@H]1CC[C@H]2[C@@H](COc3ccc(NC(=O)c4cscn4)cc3C(=O)N2C)O1	.	.	0	.	.
CC(=Nc1ccc(C)cc1C)c1sc2ccccc2c1O	6	4	.	5	64
Fc1cccc(CNc2ncnc3cc(Cl)ccc23)c1F	49*	1	8	-4	-33
O=C(Nc1cccc(Cl)c1)OCCOC(=O)Nc1cccc(Cl)c1	.	0	-2	-5	12
O=C1SC(SC(=Nc2ccccc2)Nc2ccccc2)C(=O)N1c1ccccc1 (stereo not drawn)	6	5	.	48*	36
COc1ccc(CN(C)C[C@@H]2OCCCC[C@@H](C)Oc3ccc(NC(=O)Nc4ccccc4)cc3C(=O)N([C@@H](C)CO)C[C@@H]2C)cc1	.	.	-10	.	.
Oc1ccc(-c2nc3ccccc3s2)c(O)c1	8	4	.	58*	56
Cc1ccc(NC(=O)c2ccc(F)cc2F)cc1NS(C)(=O)=O	61*	3	.	8	.
Cc1ccc(-c2cc(C(=O)N3CCN(c4ccccc4O)CC3)c3ccccc3n2)cc1	14	3	55*	16	35
COc1ccc(NC(=O)c2oc3ccccc3c2C)cn1	51*	4	43*	16	46
O=C(COC(=O)CNC(=O)c1ccc(Cl)c([N+](=O)[O-])c1)NC(=O)c1ccccc1	57*	3	-8	2	7
CCCN(C)C[C@@H]1Oc2cc(-c3ccccc3C)ccc2S(=O)(=O)N([C@H](C)CO)C[C@@H]1C	.	.	-6	.	.
COc1cccc(C(=O)OCC(=O)c2c[nH]c3ccccc23)c1OC	22	4	44*	5	53
COc1nc(-c2ccccc2)ccc1-c1noc(-c2ccco2)n1	14	0	76*	.	.
C[C@@H]1CN([C@H](C)CO)C(=O)c2cc(-c3cncnc3)cnc2O[C@@H]1CN(C)C(=O)Cc1ccccc1	.	.	5	.	.
O=C(COC(=O)c1ccccc1Cl)NC1CCCCCC1	1	5	69*	-4	56
C[C@H](CO)N1C[C@H](C)[C@H](CN(C)Cc2ccc3c(c2)OCO3)Oc2ccc(NC(=O)NC3CCCCC3)cc2C1=O	.	.	0	.	.
COc1cccc(NC(=S)NCc2ccncc2)c1	7	3	.	2	12
O=[N+]([O-])c1ccccc1/C=N/OCc1ccccc1	-9	6	65*	24	101*
O=[N+]([O-])c1ccccc1C=CC=NN=Cc1ccccc1O	.	-2	.	71*	31
CNC[C@H]1Oc2ccc(NC(=O)NC3CCCCC3)cc2CC(=O)N([C@@H](C)CO)C[C@H]1C	.	.	0	.	.
CCOc1ccccc1NC(=O)c1ccc(C(=O)Nc2ccccc2OCC)nc1	72*	0	-4	-8	.
O=C(Nc1ccccc1)c1ccc(NCC2CCCO2)c([N+](=O)[O-])c1 (stereo not drawn)	20	-2	.	15	39
C/C(=N/NC(=O)c1ccccn1)c1c[nH]c2ccccc12	18	2	55*	12	52
O=C(NC(=O)c1ccc(F)cc1F)Nc1ccc(Cl)cc1	11	4	.	33*	64
SMILES	AHR activator	GAA850 FXN act	esBAF inh	Wnt bcat act	MITF TRPM1 HTS
COc1ccc(/C=N\NC(=O)COc2ccccc2Cl)cc1Cn1nc(C)cc1C	0	0	-15	.	-4
COc1ccc(Nc2nc(N)c([N+](=O)[O-])c(NCc3ccccc3)n2)cc1	17	6	.	-3	.
Cc1ccc(-c2nc3ncccc3o2)cc1N	67*	5	38	18	.
O=C(C[C@@H]1C[C@@H]2c3cc(NC(=O)Nc4ccccc4F)ccc3O[C@@H]2[C@H](CO)O1)NCC(F)(F)F	.	.	1	.	.
S=C(NCc1ccccc1)Nc1ccc(Oc2ccccc2)cc1	74*	2	-2	-1	.
CC(=O)Nc1ccccc1C(=O)C(=O)Nc1cccc(C(=O)NC2CC2)c1	-1	3	48*	.	23
COc1ccc(-n2cnc3cc(C(=O)N4CCOCC4)ccc32)cc1	3	2	43*	5	27
CC(=O)N(C)C[C@H]1Oc2cc(C#Cc3ccccn3)ccc2S(=O)(=O)N([C@@H](C)CO)C[C@H]1C	.	.	-8	.	.
CCC(C)(C)C(=O)Nc1nnc(CCc2ccccc2)s1	6	6	62*	15	61
O=C(NCC1CCCO1)c1cc(-c2ccccc2F)no1 (stereo not drawn)	7	5	57*	26	27
